Unmarked numbers belong to inactive results.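 How the source made its calls: active = MAPPIT score above the 99th percentile of random reference set scores in the same batch; inactive = at or below it.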
Legend:
Assay in all cases: MAPPIT interaction score (arbitrary units); higher = stronger binary interaction signal, active = hit call of the paper
Blos1 = details: MAPPIT configuration: N-N; pair source set: Finley_Y2H
Tm1 = details: MAPPIT configuration: N-N; pair source set: screen_2
mldr = details: MAPPIT configuration: N-N; pair source set: Finley_Y2H
Blos2 = details: MAPPIT configuration: N-N; pair source set: Curagen_low_conf
Bro = details: MAPPIT configuration: N-N; pair source set: screen_2
Bx = details: MAPPIT configuration: N-N; pair source set: screen_2
CG5618 = details: MAPPIT configuration: N-N; pair source set: Curagen_low_conf
Lim1 = details: MAPPIT configuration: N-N; pair source set: Curagen_high_conf
C15 = details: MAPPIT configuration: N-N
CG8813 = details: MAPPIT configuration: N-N; pair source set: Lit-BS-16
Lamtor3 = details: MAPPIT configuration: N-N; pair source set: Curagen_high_conf
Nplp1 = details: MAPPIT configuration: N-N; pair source set: Curagen_low_conf
Rm62 = details: MAPPIT configuration: N-N; pair source set: Curagen_low_conf
Traf-like = details: MAPPIT configuration: N-N; pair source set: Curagen_low_conf
row = details: MAPPIT configuration: N-N; pair source set: Curagen_low_conf
CG5050 = details: MAPPIT configuration: N-N; pair source set: Curagen_high_conf
rdx = details: MAPPIT configuration: N-N; pair source set: Curagen_high_conf
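Further: HEK293T cells with Epo stimulation, STAT-responsive firefly luciferase reporter, fold induction versus unstimulated cells divided by the larger fold induction of two negative controls lacking either bait or prey.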

B1: Blos2 (protein)
chain: MDKPTTSAAAAAAQDSNLLPDSPQHGPTLSSASSFEALTRHDPNLSRLATKMFNKTEEYITHELNAPLEDYKLLEEMNKATIAKYKDMRQIAENLNTSTSELSLKFQQLAPMMQQIDEISDTVDKLEAAAYKLDAYSIALENRVKCVLQRKSGGGQVAQ
How did the MAPPIT interaction score (Blos1) turn out when B1 was run?
The MAPPIT interaction score was 2.29.

What about the MAPPIT interaction score (Tm1) of the same binder?
The MAPPIT interaction score was 1.6.

What about the MAPPIT interaction score (mldr) of the same binder?
The MAPPIT interaction score was 0.813.

B2: drk (protein)
chain: MEAIAKHDFSATADDELSFRKTQILKILNMEDDSNWYRAELDGKEGLIPSNYIEMKNHDWYYGRITRADAEKLLSNKHEGAFLIRISESSPGDFSLSVKCPDGVQHFKVLRDAQSKFFLWVVKFNSLNELVEYHRTASVSRSQDVKLRDMIPEEMLVQALYDFVPQESGELDFRRGDVITVTDRSDENWWNGEIGNRKGIFPATYVTPYHS
How did the MAPPIT interaction score (Blos2) turn out when B2 was run?
Its MAPPIT interaction score is 0.473.

B3: run (protein)
chain: MHLPAGPTMVANNTQVLAAAAAAAAAAAAAVAQGPGPQQSSNATTASAIAINPAQSLANTSTHSASSTGSSTPDLSTNNTSSSSNATTSPQNSAKMPSSMTDMFASLHEMLQEYHGELAQTGSPSILCSALPNHWRSNKSLPGAFKVIALDDVPDGTLVSIKCGNDENYCGELRNCTTTMKNQVAKFNDLRFVGRSGRGKSFTLTITIATYPVQIASYSKAIKVTVDGPREPRSKQSYGYPHPGAFNPFMLNPAWLDAAYMTYGYADYFRHQAAAQAAQVHHPALAKSSASSVSPNPNPSVATSSSSAVQPSEYPHPAAAVAAAAGQPAAMMPSPPGAAPATPYAIPQFPFNHVAAAAAAKAATPHAFHPYNFAAAAGLRARNAALHHQSEPVHVSPASSRPSSSSPTQQHVLLKLNTSIETSSIHEQSASDGDSDDEQIDVVKSEFDLDKSLDVAPLRMRCDLKAPSAMKPLYHESGPGAVANSRQPSPETTTKIKSAAVQQKTVWRPY
Which MAPPIT interaction score (Bro) does the source give for B3 here?
The MAPPIT interaction score was 3.14 (active).

B4: Chi (protein)
chain: MSWQDYVDNQLLASQCVTKACIAGHDGNIWAQSSGFEVTKEELSKLISGFDQQDGLTSNGVTLAGQRYIYLSGTDRVVRAKLGRSGVHCMKTTQAVIVSIYEDPVQPQQAASVVEKLGDYLITCGY
How did the MAPPIT interaction score (Bx) turn out when B4 was run?
The MAPPIT interaction score was 6.14 (active).

What about the MAPPIT interaction score (CG5618) of the same binder?
Its MAPPIT interaction score is 0.207.

What about the MAPPIT interaction score (Lim1) of the same binder?
Its MAPPIT interaction score is 1.91.

B5: Rm62 (protein)
chain: MLKLVQYIAPRVGGATPRPTACGWGNLLLISPRSGASSEKCITQRRHFLFSSASSSGTFASSSSLCTEQRQQFHGSRRNRETILFPSTYSSLQAQSQRAFRDSSKPDSDDYVDSIPKAEQRTRTRKSLFNDPDERTEEIKIEGVMAPHDRDFGHSGRGGRGGDRGGDDRRGGGGGGNRFGGGGGGGDYHGIRNGRVEKRRDDRGGGNRFGGGGGFGDRRGGGGGGSQDLPMRPVDFSNLAPFKKNFYQEHPNVANRSPYEVQRYREEQEITVRGQVPNPIQDFSEVHLPDYVMKEIRRQGYKAPTAIQAQGWPIAMSGSNFVGIAKTGSGKTLGYILPAIVHINNQQPLQRGDGPIALVLAPTRELAQQIQQVATEFGSSSYVRNTCVFGGAPKGGQMRDLQRGCEIVIATPGRLIDFLSAGSTNLKRCTYLVLDEADRMLDMGFEPQIRKIVSQIRPDRQTLMWSATWPKEVKQLAEDFLGNYIQINIGSLELSANHNIRQVVDVCDEFSKEEKLKTLLSDIYDTSESPGKIIIFVETKRRVDNLVRFIRSFGVRCGAIHGDKSQSERDFVLREFRSGKSNILVATDVAARGLDVDGIKYVINFDYPQNSEDYIHRIGRTGRSNTKGTSFAFFTKNNAKQAKALVDVLREANQEINPALENLARNSRYDGGGGRSRYGGGGGGGRFGGGGFKKGSLSNGRGFGGGGGGGGEGRHSRFD
For B5, which MAPPIT interaction score (C15; pair source set: Curagen_low_conf) is on record?
The MAPPIT interaction score was -0.475.

What about the MAPPIT interaction score (C15; pair source set: Finley_Y2H) of the same binder?
The MAPPIT interaction score was 0.053.

And the MAPPIT interaction score (CG8813)?
Its MAPPIT interaction score is -0.848.

What about the MAPPIT interaction score (Lamtor3) of the same binder?
Its MAPPIT interaction score is 0.248.

And the MAPPIT interaction score (Nplp1)?
The MAPPIT interaction score was -0.193.

And the MAPPIT interaction score (Rm62)?
The MAPPIT interaction score was -0.712.

What about the MAPPIT interaction score (Traf-like) of the same binder?
The MAPPIT interaction score was 0.928.

What about the MAPPIT interaction score (row) of the same binder?
The MAPPIT interaction score was 0.558.

B6: Polr3F (protein)
chain: MATEVSQLLLAVVQGIPAGATNDDLTKALPDVPAATRVEALNILLQEGGIEILKKGEKLVYRAKDPEKKSALPKDADNEEKVVYGIVEEGGNKGIWIRDIRMKSNLNMIQLNKILKNLETKKLIKAVKSVNASKKKVYMLYNLEPDLSITGGAWYQDQDFEVEFVDVLNQQCLRFLQMKRDSAEKKREGPLAFKQMSCCTVNEVQKFISDLGISKVNLAEADLETILKTVVYDGNAERVRQQDGSFVYRAVNAPLPPTGLVQMPCGICPVIKNCSNCGDVTAITCEYMRDWLD
How did the MAPPIT interaction score (C15; pair source set: Lit-BS-16) turn out when B6 was run?
Its MAPPIT interaction score is 0.0584.

What about the MAPPIT interaction score (CG5050) of the same binder?
The MAPPIT interaction score was 0.169.

What about the MAPPIT interaction score (rdx) of the same binder?
The MAPPIT interaction score was -0.105.

Reference: the supplement of paper PMC10105736
